For assay [1], the system named is TRPC4 beta (transient receptor potential cation channel C4), mouse. Nature of the assay: activators of mouse TRPC4 channel, confirmation, cell-based, Fluo4 calcium, HEK293 TRPC4beta/mu-opioid, duplicates, 10 µM (AID 2426). The conditions noted are these: Fluo4 calcium fluorescence, at 10 µM; hits give high values.
Assay [2] has as its system transient receptor potential cation channel C4 beta (TRPC4), mouse. In words: activators of mouse TRPC4 channel, confirmation, cell-based, second round, Fluo4, HEK293 TRPC4beta/mu-opioid, 1 µM (AID 2461;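 active = primary screen active and over 50% activation in each of two duplicate runs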). The note with it: Fluo4 calcium fluorescence, at 1 µM; hits give high values.
Assay [3] deals with TRPC4 (transient receptor potential cation channel C4 beta), mouse. Nature of the assay: positive allosteric modulators of mouse TRPC4, confirmation, cell-based, second round, Fluo-4, HEK293 TRPC4beta/mu-opioid, 1 µM (AID 2554;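 active = primary screen hit whose fluorescence ratio, in both repeats, exceeds the weak agonist control mean by 3 SD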). The note with it: DAMGO EC20, Fluo-4 calcium flux, at 1 µM; hits give high values. On the technique in general: Calcium flux is commonly read through the fluorescence of an indicator in the cells.

Assay [4] deals with TRPC4 beta (transient receptor potential cation channel C4), mouse. In words: positive allosteric modulators of mouse TRPC4, confirmation, cell-based, Fluo-4, HEK293 TRPC4beta/mu-opioid (AID 2555;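 active = primary screen hit whose calcium fluorescence ratio, in both repeats, exceeds the weak agonist control mean by 3 SD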). The conditions noted are these: DAMGO EC20, Fluo-4 calcium flux, at 10 µM; hits give high values.
For assay [5], the target named is Short transient receptor potential channel 4 (Mus musculus) (UniProt Q9QUQ5). In words: inhibitors of mouse TRPC4 channel, confirmation, cell-based, Fluo4, HEK293 TRPC4beta/mu-opioid (AID 2636;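 active = calcium signal cut by more than 3 SD below the full-agonist control yet still positive, in both repeats and the earlier primary screen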). The conditions noted are these: DAMGO, Fluo4 calcium flux, at 10 µM; hits give high values.
Chain of Short transient receptor potential channel 4 (Mus musculus) (Q9QUQ5 whole entry, looked up): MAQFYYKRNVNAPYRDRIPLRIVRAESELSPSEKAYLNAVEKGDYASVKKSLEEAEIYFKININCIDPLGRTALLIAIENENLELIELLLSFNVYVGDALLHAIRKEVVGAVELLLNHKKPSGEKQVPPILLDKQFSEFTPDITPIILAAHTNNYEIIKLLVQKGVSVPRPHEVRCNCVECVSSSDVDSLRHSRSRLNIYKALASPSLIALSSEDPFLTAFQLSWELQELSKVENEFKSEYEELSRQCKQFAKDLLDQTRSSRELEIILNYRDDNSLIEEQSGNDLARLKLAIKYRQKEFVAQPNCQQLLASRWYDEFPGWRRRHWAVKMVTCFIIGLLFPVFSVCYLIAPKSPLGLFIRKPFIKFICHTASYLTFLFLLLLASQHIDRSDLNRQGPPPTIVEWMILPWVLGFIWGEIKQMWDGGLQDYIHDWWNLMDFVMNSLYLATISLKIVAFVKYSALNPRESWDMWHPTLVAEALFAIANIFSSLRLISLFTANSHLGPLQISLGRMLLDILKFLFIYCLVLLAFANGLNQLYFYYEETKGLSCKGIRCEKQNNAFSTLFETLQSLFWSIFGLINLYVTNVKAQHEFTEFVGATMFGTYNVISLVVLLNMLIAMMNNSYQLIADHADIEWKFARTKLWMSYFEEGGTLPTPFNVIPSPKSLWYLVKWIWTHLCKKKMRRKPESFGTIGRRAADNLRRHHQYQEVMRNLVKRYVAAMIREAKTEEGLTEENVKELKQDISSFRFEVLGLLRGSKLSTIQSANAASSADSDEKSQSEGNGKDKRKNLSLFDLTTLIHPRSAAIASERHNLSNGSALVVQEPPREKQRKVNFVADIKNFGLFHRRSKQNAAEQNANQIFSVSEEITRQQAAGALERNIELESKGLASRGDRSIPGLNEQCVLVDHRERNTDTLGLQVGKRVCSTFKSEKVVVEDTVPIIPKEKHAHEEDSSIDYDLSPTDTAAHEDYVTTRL
The target is the same in assay [6]. In words: inhibitors of mouse TRPC4 channel, confirmation, cell-based, second round, Fluo4, HEK293 TRPC4beta/mu-opioid, 1 µM (AID 2637;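 active = calcium signal ratio cut to more than 3 SD under the fully stimulated control mean yet still positive, in both repeats and the primary screen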;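 as to inhibition: percent of integrated ratio relative to wells lacking test compound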). The note with it: Fluo4 calcium flux, DAMGO, at 1 µM; hits give high values.
The target is the same in assay [7]. In words: mouse TRPC4 channel activators, dose response, cell-based, HEK293 TRPC4/mu-opioid, Fluo-4 calcium (AID 434937;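 active = primary screen activator hit with a dose response curve and TRPC4 channel activation at any tested dose; inactive = no activation, no dose response, or not a primary hit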).
Assay [8] has the same target. In words: TRPC4 positive allosteric modulators, dose response, cell-based, HEK293 TRPC4/mu-opioid, Fluo-4 calcium, EC20 DAMGO (AID 434941;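 active = earlier screen potentiator hit that boosts the TRPC4 ion channel at some dose, with a dose response; inactive = no potentiation, no dose response, or not a prior hit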;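 also: calcium entry triggered by an EC20 dose of DAMGO at the co-expressed mu-opioid receptor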).
Assay [9] addresses Short transient receptor potential channel 6 (Mus musculus) (UniProt Q61143). In words: inhibition of mouse TRPC6 channel, confirmation, selectivity assay for TRPC4 inhibitor project, cell-based, HEK293, membrane potential dye, duplicate (AID 434948;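 active = active in primary screen and both duplicates, each dropping signal beyond three positive-control SD with fluorescence still positive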). The note with it: HEK293 TRPC6, membrane potential dye fluorescence, at 10 µM, stimulated with maximal-effect acetylcholine; hits give high values.

Assay [10] shares this target. Nature of the assay: activation of mouse TRPC6 channel, confirmation, selectivity assay for TRPC4 activator project, cell-based, HEK293, membrane potential dye, duplicate (AID 434950;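 active = membrane potential signal rise above negative control mean plus 3 SD in both duplicates, also active in the earlier TRPC4 screen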). The note with it: HEK293 TRPC6, membrane potential fluorescence, at 10 µM; hits give high values.
The target is the same in assay [11]. In words: TRPC6 potentiation by TRPC4 potentiator hits, confirmation, selectivity assay for TRPC4 potentiator project, HEK293 cells, membrane potential dye, duplicate (AID 434952;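 active = compound raising the membrane signal above positive-control mean plus 3 SD in both repeats, and a primary screen hit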). The conditions noted are these: HEK293 TRPC6, membrane potential dye fluorescence, at 10 µM, maximal acetylcholine added after compound; hits give high values.
Assay [12] deals with Short transient receptor potential channel 4 (Mus musculus) (UniProt Q9QUQ5). Nature of the assay: calcium flux activators in TRPC4/5HT1a cells, counter-screen for TRPC4 activator project, cell-based, second counter screen, HEK293 TRPC4/5HT1a, Fluo-4 (AID 434977;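 active = calcium signal rise above buffer-control mean plus 5 SD in both duplicates, and also a hit in the primary screen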). The conditions noted are these: Fluo-4 calcium flux, at 10 µM; hits give high values.
Assay [13] in a line: calcium flux inhibitors in TRPC4/5HT1a cells, confirmation, counter-screen for TRPC4 inhibitor project, cell-based, second counter screen, HEK293 TRPC4/5HT1a, Fluo-4 (AID 434978;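 active = primary screen active whose calcium signal fell more than 3 SD beyond the full-serotonin control mean in both duplicate plates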;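 as to outcome: serotonin given first at submaximal then at maximal dose after compound preincubation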). The note with it: Fluo-4 calcium flux, at 10 µM, serotonin added to trigger calcium flux; hits give high values.
The subject of assay [14] is TRPC4 (mouse), co-expressed with 5HT1a in HEK293. In words: calcium flux potentiators in TRPC4/5HT1a cells, confirmation, counter-screen for TRPC4 potentiator project, cell-based, second counter screen, HEK293 TRPC4/5HT1a, Fluo-4 (AID 434979;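 active = signal rise over 3 SD above mean of control wells given weak agonist, in both repeats and first screen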). The conditions noted are these: Fluo-4 calcium flux, at 10 µM, serotonin added at its EC20 dose; hits give high values.
Assay [15] in a line: calcium flux activation in mu-opioid HEK293 cells, confirmation, counter-screen for TRPC4 activator project, cell-based, HEK293 mu-opioid receptor line (AID 449723;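 active = hit in primary screen, with calcium signal over 5 SD above buffer well mean in both duplicates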;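 also: counter screen cells carry the mu-opioid receptor alone and lack TRPC4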). The conditions noted are these: Fluo-4 calcium fluorescence, at 10 µM; hits give high values.
Assay [16] is described as follows: calcium flux enhancement in mu-opioid HEK293 cells, confirmation, counter-screen for TRPC4 allosteric potentiator project, cell-based, HEK293 mu-opioid receptor line (AID 449724;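 active = calcium signal rise more than 3 SD above the low-dose agonist control mean, in both duplicate plates and the primary screen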;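 also: HEK293 cells carrying mu-opioid receptor only with no TRPC4 channel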). The note with it: Fluo-4 calcium flux, at 10 µM, compound added before EC20 DAMGO stimulus; hits give high values.

Structures are written as SMILES. For part of these data: Measured potencies and affinities stand elsewhere. Active and inactive are the calls of the source.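 The calls were made as follows, unless noted: active = fluorescence ratio normalized to control raised more than 50% in primary screen plus both repeat runs; inactive = the rest.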

Chain of Short transient receptor potential channel 6 (Mus musculus) (Q61143 whole entry, looked up): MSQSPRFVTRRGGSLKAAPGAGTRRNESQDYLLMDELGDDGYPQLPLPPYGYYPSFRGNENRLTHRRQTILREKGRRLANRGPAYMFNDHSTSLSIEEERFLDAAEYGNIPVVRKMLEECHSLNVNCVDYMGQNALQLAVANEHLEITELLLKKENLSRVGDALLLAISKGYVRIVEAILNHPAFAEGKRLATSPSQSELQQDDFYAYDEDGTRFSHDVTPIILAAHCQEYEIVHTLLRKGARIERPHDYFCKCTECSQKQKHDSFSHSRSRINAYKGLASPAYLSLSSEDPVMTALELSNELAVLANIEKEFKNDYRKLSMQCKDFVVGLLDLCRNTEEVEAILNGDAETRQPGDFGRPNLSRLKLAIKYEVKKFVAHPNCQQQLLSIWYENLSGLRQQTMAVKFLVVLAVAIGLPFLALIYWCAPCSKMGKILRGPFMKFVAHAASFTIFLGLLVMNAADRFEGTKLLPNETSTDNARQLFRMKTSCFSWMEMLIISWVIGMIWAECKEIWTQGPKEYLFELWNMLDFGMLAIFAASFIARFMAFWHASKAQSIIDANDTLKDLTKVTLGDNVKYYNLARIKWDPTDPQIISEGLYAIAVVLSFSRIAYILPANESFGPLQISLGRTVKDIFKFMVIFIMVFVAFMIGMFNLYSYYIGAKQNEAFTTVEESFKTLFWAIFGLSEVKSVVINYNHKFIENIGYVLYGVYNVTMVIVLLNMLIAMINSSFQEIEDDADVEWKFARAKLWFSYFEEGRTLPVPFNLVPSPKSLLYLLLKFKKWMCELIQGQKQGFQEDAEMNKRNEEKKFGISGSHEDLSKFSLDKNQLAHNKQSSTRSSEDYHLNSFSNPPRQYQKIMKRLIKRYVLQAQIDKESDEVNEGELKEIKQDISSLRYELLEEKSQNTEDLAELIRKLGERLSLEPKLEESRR

Turning to `O=C1/C(=C/c2ccccc2Cl)SC(=S)N1CCCC(=O)N(CCO)c1ccccc1`, the outcome in [1], in [2], in assay [3], in [4], in assay [7] and in assay [8] was inactive. Also, the molecule was classed as inactive in assay [9], in assay [10], in assay [11], in assay [12], in [14] and in assay [15]. In addition, the outcome in assay [16] was inactive. In addition, the values for the inhibition in [5], in assay [6] and in assay [13] were 83% (active), 50% (active) and 24.9% (active), respectively.

`O=C(O)c1ccc(N/N=C/c2ccc(-c3cccc(Cl)c3)o2)cc1`: the result in assay [1], in [2], in assay [3], in assay [4], in assay [7] and in assay [8] was inactive. Moreover, the outcome in [9], in [10], in assay [11], in [12], in [13] and in assay [14] was inactive. The outcome in assay [15] and in [16] was inactive. Further, the results for the inhibition in assay [5] and in assay [6] were 87% (active) and 42% (active), respectively.

For `CN(C)CCCNc1c2ccccc2nc2ccccc12`, the result in assay [1], in assay [2], in assay [3], in assay [4], in assay [7] and in assay [8] was inactive. The call in assay [9], in [10], in [11], in [12], in assay [14] and in assay [15] was inactive. For the same molecule, the outcome in assay [16] was inactive. In addition, the inhibition (usually the change of the read-out against control, counted positive when it falls) in [5] was 94% (active); in [6], 62% (active); in assay [13] it was 22.7% (active).

For the molecule `Cc1ccc(OCc2cc(C(=O)N(C)CCc3nc4ccccc4[nH]3)no2)cc1C`, the result in [1], in assay [2], in assay [3], in assay [4], in assay [6] and in assay [7] was inactive. Besides, the outcome in assay [8], in [9], in [10], in assay [11], in assay [12] and in [13] was inactive. Further, the outcome in assay [14], in [15] and in assay [16] was inactive. For the same molecule, the inhibition in assay [5] is 69% (active).

On to `Cc1onc(-c2c(F)cccc2Cl)c1C(=O)N(C)CC(=O)Nc1cccc(F)c1`, for which the result in assay [1], in assay [2], in assay [3], in [4], in [6] and in assay [7] was inactive. Also, the outcome in [8], in assay [9], in assay [10], in [11], in [12] and in assay [13] was inactive. Also, the result in assay [14], in assay [15] and in assay [16] was inactive. In addition, the inhibition in assay [5] is 84% (active).

For `NC(=O)c1nsc(C(=O)N(Cc2ccc(F)cc2)C(C(=O)NCC2CCCO2)c2ccc(O)cc2)c1N` (stereo not given), the result in [1], in assay [2], in assay [3], in [4], in assay [6] and in assay [7] was inactive. The result in [8], in [9], in [10], in [11], in [12] and in [14] was inactive. Further, the result in assay [15] and in assay [16] was inactive. Moreover, the inhibition is 77% (active) in [5] and 25.6% (active) in [13].

With `OC1(c2ccc(F)cc2)CCN(Cc2ccccc2)C1` (stereo not given), the outcome in assay [1], in [2], in assay [3], in assay [4], in [7] and in assay [8] was inactive. The result in assay [9], in assay [10], in assay [11], in assay [12], in assay [14] and in [15] was inactive. Moreover, the outcome in assay [16] was inactive. The inhibition is 98% (active) in assay [5], 55% (active) in [6] and 18.4% (active) in assay [13].

Regarding `Oc1ccc(CN2CCc3ccccc3C2)c2cccnc12`, the result in assay [1], in assay [2], in [3], in [4], in assay [7] and in [8] was inactive. Moreover, the result in assay [10], in assay [11], in [12], in [14], in assay [15] and in assay [16] was inactive. In addition, the inhibition in assay [5] is 97% (active); in [6], 45% (active); in [9], 58% (active); in assay [13] it was 19.6% (active).

`Oc1ccc(Nc2nc(N3CCCC3)c3ccccc3n2)cc1`: the result in assay [1], in assay [2], in [3], in assay [4], in [6] and in assay [7] was inactive. Further, the outcome in [8], in assay [10], in [11], in assay [12], in assay [14] and in assay [15] was inactive. For the same molecule, the outcome in assay [16] was inactive. In addition, the inhibition was 95% (active) in assay [5], 39.5% (active) in assay [9] and 36.8% (active) in assay [13].

Regarding `NS(=O)(=O)c1ccc(Nc2nc(-c3ccc(O)cc3O)cs2)cc1`, the outcome in [1], in assay [2], in assay [3], in [4], in assay [7] and in assay [8] was inactive. For the same molecule, the molecule was classed as inactive in [9], in assay [10], in assay [11], in [12], in assay [13] and in [14]. The result in assay [15] and in [16] was inactive. Moreover, the results for the inhibition in assay [5] and in [6] were 98% (active) and 47% (active), respectively.

On to `Cc1cc(C)nc(NC(N)=NC2CCCCC2)n1`, for which the outcome in assay [1], in assay [2], in assay [3], in assay [4], in assay [7] and in assay [8] was inactive. Besides, the molecule was called inactive in assay [9], in assay [10], in assay [11], in assay [12], in assay [14] and in [15]. The outcome in [16] was inactive. Besides, the inhibition in [5] was 92% (active); in assay [6], 43% (active); in assay [13], 21.9% (active).

For `COc1ccccc1CNCC(c1ccccc1)c1ccccc1`, the result in assay [1], in assay [2], in assay [3], in [4], in assay [6] and in assay [7] was inactive. Further, the result in [8], in assay [10], in assay [11], in assay [12], in [14] and in assay [15] was inactive. Moreover, the result in assay [16] was inactive. Moreover, the inhibition in assay [5] is 60% (active); in [9], 55% (active); in [13], 44.3% (active).

For the molecule `NC(=O)c1nsc(C(=O)N(Cc2ccco2)C(C(=O)NCC2CCCO2)c2ccc(F)cc2)c1N` (stereo not given), the outcome in assay [1], in assay [2], in assay [3], in [4], in [6] and in assay [7] was inactive. Further, the outcome in [8], in [9], in assay [10], in assay [11], in [12] and in assay [13] was inactive. The outcome in [14], in assay [15] and in assay [16] was inactive. In addition, the inhibition in assay [5] was 76% (active).

Consider `CCOC(=O)C1(CCOc2ccccc2)CCN(Cc2cccn2-c2ncccn2)CC1`, for which the outcome in assay [1], in [2], in assay [3], in assay [4], in assay [7] and in assay [8] was inactive. Moreover, the result in assay [10], in assay [11], in assay [12], in assay [13], in assay [14] and in assay [15] was inactive. For the same molecule, the result in [16] was inactive. Besides, the values for the inhibition in assay [5], in [6] and in assay [9] were 86% (active), 43% (active) and 52.5% (active), respectively.

Take `Cc1ccc(C)c2[nH]c(=O)c(CN(Cc3nnnn3C3CCCCC3)CC3CCCO3)cc12` (stereo not given): the outcome in assay [1], in assay [2], in [3], in assay [4], in assay [6] and in assay [7] was inactive. In addition, the result in assay [8], in assay [9], in assay [10], in assay [11], in [12] and in [14] was inactive. Also, the result in assay [15] and in assay [16] was inactive. Besides, the inhibition in assay [5] was 78% (active); in assay [13], 33% (active).

For the origin of these results see PubChem BioAssay.
